Assay outcomes (PubChem BioAssay)
Pf growth 96h = P. falciparum growth inhibition at 96 hour, primary screen for plastid delayed-death inhibitors; 320,000 tested, 6.9% active; AID 504834; P. falciparum luciferase reporter growth, 96 h; Potency, µM (doses to about 28.7 µM), for inactives: top-dose activity change, negative = inhibition, actives largely listed as inhibitors; note: potency is the fitted concentration of half-maximal effect; % is set by controls: 0 for no effect and ±100 for the full control effect
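Two parasite generations (96 h, 37 C, 5% CO2) of compound exposure in infected erythrocytes (0.05% parasitemia, 2% hematocrit). Luciferase-reporter P. falciparum; decreased luminescence indicates inhibited growth, aimed at apicoplast-acting delayed death.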
Sm TGR block = inhibitors of Schistosoma mansoni thioredoxin glutathione reductase. Q962Y6. purified TGR, DTNB reduction, TNB absorbance 405 nm. Potency, µM (highest dose often 114 µM), for inactives: at the highest dose activity change, negative = inhibition, hits mostly inhibitors. 360,000 tested, 3% active; note: potency is the fitted concentration of half-maximal effect; % is set by controls: 0 for no effect and ±100 for the full control effect; nearly all actives have a fitted effect of over 60% in size
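TGR 20 nM + NADPH 100 uM (dispensed conc.), cpd preinc 15 min RT; start with NADPH (500 uM addition) then DTNB (15 mM addition). Kinetic TNB absorbance, 405 nm filter. Four-parameter Hill fit across titration.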
HCV inhibitor = blocks hepatitis C virus | AID 651820 | Huh7.5.1 HCVcc-Cre infection, luciferase reporter, 44 h | 340,000 tested, 3.4% active | Potency, µM (doses to about 41.8 µM), for inactives: at the top dose activity change, negative = inhibition, most hits filed as inhibitors; note: potency is the fitted concentration of half-maximal effect; % is set by controls: 0 for no effect and ±100 for the full control effect
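Infectious HCVcc-Cre (~0.5 moi) was added to cells just after compound, with cells seeded 4 h earlier at 1,000 per well. Luciferase activity after 44 h culture reported infection; substrate was incubated 15 min at room temperature before reading.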
HCMV antiviral = blocks human cytomegalovirus replication | HFF cells, HCMV-luciferase reporter, 72 h; hits give low values | activity change, negative = inhibition, % at 57.5 µM | 410,000 tested, 4.5% active | AID 1259415; in the data active = activity change below about -60%; inconclusive = no clear call, values can overlap the other calls; inactive = above about -39%; note: % is set by controls: 0 for no effect and ±100 for the full control effect
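Cell-based, HFFs, 1000 cells/well, 16 h 37C; cpds in DMSO + HCMV-luc, MOI 1 PFU/cell; 72 h 37C; OneGlo luminescence after 5 min RT; norm. to buffer vs Salinomycin 10uM.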
Pf growth 48h = inhibits P. falciparum growth in the first generation, 48 h; P. falciparum luciferase growth in erythrocytes, 48 h; Potency, µM (series often up to 28.7 µM), for the others: at the highest dose activity change, negative = inhibition, actives largely listed as inhibitors; 310,000 tested, 5.9% active; AID 504832; note: potency is the fitted concentration of half-maximal effect; % is set by controls: 0 for no effect and ±100 for the full control effect
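Growth was read as firefly luciferase luminescence after a 48 h, 37 C, 5% CO2 exposure of compounds to reporter-bearing P. falciparum cultures (0.1% parasitemia, 2% hematocrit final) in Albumax-supplemented RPMI 1640.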
SARS PLP yeast = SARS-CoV PLP inhibition in yeast | S. cerevisiae expressing SARS-CoV PLpro, growth rescue | AID 485353 | Potency, µM (highest dose often 32.9 µM), for the others: at the highest dose activity, positive = growth rescue, hits mostly activators | 330,000 tested, 0.19% active; calls by dose curve; note: potency is the fitted concentration of half-maximal effect; 0% is about no effect; nearly all actives have a fitted effect of over 55% in size
Numbers without * were called inactive. Only some compounds are listed: those with a hit (about 15% of all), similar ones and a draw of the others. Unless noted, calls come from the whole dose curve; as a rule, active = well fitted curve in the direction sought with a large enough effect; inconclusive = small, poorly fitted or top-dose-only effect, or another doubt; inactive = no such curve, though single readings can be large; an effect the other way counts as inactive or inconclusive.

`COc1ccc(NC(C)C(=O)Nc2cccc(S(=O)(=O)N3CCOCC3)c2)cc1OC` (configuration not stated) gave HCV inhibitor 13µM*, HCMV antiviral inconclusive and SARS PLP yeast -1%.
`Cc1ccc(-n2c(=O)c3oc4ccccc4c3n(Cc3ccccc3)c2=O)cc1C` gave Sm TGR block 4% and HCMV antiviral 5.
Cc1cc(NCCN2CCCCC2)n2c(nc3ccccc32)c1C#N was read as Sm TGR block 0%, HCV inhibitor 7.1µM*, Pf growth 48h inconclusive and SARS PLP yeast -1%.
COc1ccc(C)cc1COC(=O)c1[nH]c(C)c(C(C)=O)c1C was read as Pf growth 96h 12µM*, Sm TGR block inconclusive, HCV inhibitor inconclusive, HCMV antiviral -4, Pf growth 48h inconclusive and SARS PLP yeast 0%.
O=C(NCC(c1ccco1)N1CCCC1)c1ccc(Cl)c(S(=O)(=O)N2CCc3ccccc32)c1 (configuration not stated) was read as Pf growth 96h inconclusive, Sm TGR block inconclusive, HCV inhibitor 4.5µM*, HCMV antiviral inconclusive, Pf growth 48h 5.9µM* and SARS PLP yeast 9%.
Screening CC(=O)NCCCC(=O)NN1C(=S)N(Cc2ccccc2)C(=O)C1CC(=O)Nc1cccc(C)c1 (configuration not stated) returned Pf growth 96h 6%, Sm TGR block 4%, HCV inhibitor 10%, HCMV antiviral -5, Pf growth 48h -24% and SARS PLP yeast -2%.
For Cc1ncc(CO)c(/C=N/NC(=S)Nc2ccc(Cl)c(Cl)c2)c1O the results were Pf growth 96h inconclusive, Sm TGR block -24%, HCV inhibitor 14µM*, HCMV antiviral 7, Pf growth 48h inconclusive and SARS PLP yeast 11%.
Screening O=c1c2ccccc2sn1-c1cc(S(=O)(=O)N2CCOCC2)ccc1N1CCCC1 returned Pf growth 96h inconclusive, Sm TGR block inconclusive, HCV inhibitor -22%, HCMV antiviral -22 and SARS PLP yeast -2%.
`COc1ccc(-n2cc(C(=O)OCc3ccc(Cl)cc3)c3ccccc3c2=O)cc1` gave Sm TGR block 9% and HCMV antiviral 15.
O=C(COc1ccccc1C(=O)Nc1ccccc1)c1ccc(Br)cc1 was read as Pf growth 96h 0%, Sm TGR block 1%, HCV inhibitor -8%, HCMV antiviral -38, Pf growth 48h inconclusive and SARS PLP yeast 1%.
For COc1ccc(S(=O)(=O)N2CCc3ccccc32)cc1C(=O)NCCc1ccccn1 the results were Pf growth 96h inconclusive, Sm TGR block 14%, HCV inhibitor 21%, HCMV antiviral inconclusive, Pf growth 48h 10µM* and SARS PLP yeast -4%.
`CC1(C)C(=O)OC(c2cccc([N+](=O)[O-])c2)C2(CCCCC2)C1=O` (configuration not stated) gave Pf growth 96h 16%, HCV inhibitor 11%, HCMV antiviral -9, Pf growth 48h inconclusive and SARS PLP yeast 1%.
`COC(=O)C(C)Sc1nc2c(cnn2-c2ccc(Cl)cc2)c(=O)[nH]1` (configuration not stated) gave Pf growth 96h 25%, Sm TGR block 19%, HCV inhibitor -23%, HCMV antiviral -21, Pf growth 48h inconclusive and SARS PLP yeast -1%.
CC(C)(C)OC(=O)NCCCCCNC(=O)c1[nH]cnc1C(=O)Nc1ccc(Cl)cc1 was read as Pf growth 96h inconclusive, Sm TGR block -5%, HCV inhibitor 35µM*, HCMV antiviral -39, Pf growth 48h 10µM* and SARS PLP yeast -4%.
For CC(NC(=O)COC(=O)/C=C/c1ccc(Cl)cc1)c1ccccc1 (configuration not stated) the results were Pf growth 96h -21%, Sm TGR block 4%, HCV inhibitor 7%, HCMV antiviral -8, Pf growth 48h 47% and SARS PLP yeast 0%.
CSCCC(C(=O)Nc1c(C)cccc1C)N1CCC(Cc2ccccc2)CC1 (configuration not stated) was read as HCMV antiviral -23.
`COc1ccc(-c2noc(-c3ccc(N4CCN(C)CC4)c([N+](=O)[O-])c3)n2)cc1OC` gave Sm TGR block -8% and HCMV antiviral -105*.
For Cc1ccc(NC(=O)Cn2c(=O)n(CCC(=O)N3CCc4ccccc4C3)c(=O)c3ccccc32)c(C)c1 the results were Sm TGR block -10% and HCMV antiviral -65*.
`Cc1ccc(Cl)cc1Nc1nc(-c2sc(NC(=O)C(C)(C)C)nc2C)cs1` gave Pf growth 96h 5.2µM*, Sm TGR block 3%, HCV inhibitor 2%, HCMV antiviral -73*, Pf growth 48h 8.3µM* and SARS PLP yeast 4%.
Screening Cc1cc(C)c(S(=O)(=O)NCCc2cc3ccc(C)cc3[nH]c2=O)c(C)c1 returned Sm TGR block 4% and HCMV antiviral 3.
Screening CCOc1ccc(C(=O)N2CCN=C2SC)cc1OCC returned Pf growth 96h 16%, Sm TGR block 1%, HCV inhibitor 10%, HCMV antiviral 9, Pf growth 48h inconclusive and SARS PLP yeast -1%.
Screening CCOC(=O)N1CCN(C(=O)c2oc3ccc(S(=O)(=O)N4CC(C)CC(C)C4)cc3c2C)CC1 (configuration not stated) returned Sm TGR block 0%, HCV inhibitor inconclusive, HCMV antiviral inconclusive, Pf growth 48h inconclusive and SARS PLP yeast 0%.
For CCOC(=O)Cc1csc(NS(=O)(=O)c2ccc([N+](=O)[O-])cc2)n1 the results were Pf growth 96h inconclusive, Sm TGR block -2%, HCV inhibitor 7%, HCMV antiviral 0, Pf growth 48h -17% and SARS PLP yeast 7%.
Nc1nc(SCc2ccc(Cl)cc2Cl)nc2nc3c(cc12)CCCC3 was read as Pf growth 96h 13µM*, Sm TGR block -7%, HCV inhibitor 8.9µM*, HCMV antiviral inconclusive, Pf growth 48h 8.3µM* and SARS PLP yeast 3%.
`Oc1cc(Br)ccc1C=Nc1ccc(N2CCCCC2)cc1` gave Pf growth 96h 8.3µM*, Sm TGR block inconclusive, HCV inhibitor 4%, HCMV antiviral 12, Pf growth 48h 8.3µM* and SARS PLP yeast 5%.
Oc1ccc(O)c(-c2cnns2)c1 was read as Pf growth 96h inconclusive, Sm TGR block 79µM*, HCV inhibitor inconclusive, HCMV antiviral inconclusive, Pf growth 48h inconclusive and SARS PLP yeast 3%.
